Bioassay records deposited in PubChem BioAssay by National Center for Advancing Translational Sciences (NCATS).
KDM4E inh = inhibitors of human JMJD2E histone demethylase; JMJD2E catalytic domain, FDH-coupled NADH fluorescence (FDH is formaldehyde dehydrogenase); 1.6% of 230,000 active; B2RXH2; Potency, µM (titrated, usually from 57.1 µM), usual class: inhibitors; also: nearly all actives have a fitted effect of over 50% in size
CBFb-RUNX1 inh = CBF-beta/RUNX1 interaction disruption. Q01196+Q13951. AlphaScreen CBFb-His/RUNX1-biotin binding, biochemical. Potency, µM (series often up to 59.8 µM), actives largely listed as inhibitors. 230,000 tested, under 10 active. AID 1477; active = well fitted curve in the direction sought with a large enough effect; inconclusive = small, poorly fitted or top-dose-only effect, or another doubt; inactive = no such curve, though single readings can be large; an effect the other way counts as inactive or inconclusive
Target sequence (Q01196 whole entry, looked up): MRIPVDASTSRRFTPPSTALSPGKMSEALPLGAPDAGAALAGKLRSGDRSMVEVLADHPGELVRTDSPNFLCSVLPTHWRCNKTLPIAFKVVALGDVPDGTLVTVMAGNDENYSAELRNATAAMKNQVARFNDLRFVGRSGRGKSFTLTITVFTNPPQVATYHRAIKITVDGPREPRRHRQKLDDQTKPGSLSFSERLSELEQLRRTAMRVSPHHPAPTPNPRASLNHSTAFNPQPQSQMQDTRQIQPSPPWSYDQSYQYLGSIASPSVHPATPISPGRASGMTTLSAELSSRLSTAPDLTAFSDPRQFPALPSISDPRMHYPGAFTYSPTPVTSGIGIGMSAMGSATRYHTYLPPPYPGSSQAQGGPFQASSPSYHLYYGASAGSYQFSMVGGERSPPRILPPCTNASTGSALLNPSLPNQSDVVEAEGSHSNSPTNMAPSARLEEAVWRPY
Target sequence (Q13951 whole entry, looked up): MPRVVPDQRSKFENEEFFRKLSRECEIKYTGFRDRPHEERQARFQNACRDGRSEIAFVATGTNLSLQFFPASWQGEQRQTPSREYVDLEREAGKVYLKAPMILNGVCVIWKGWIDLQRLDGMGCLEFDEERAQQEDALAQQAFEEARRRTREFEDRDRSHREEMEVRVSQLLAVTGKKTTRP
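CBFb-His/RUNX1-biotin, 30 nM each, preincubated 20 min RT; compound 15 min RT; Ni + streptavidin beads 50 ng each, 90 min RT; AlphaScreen read.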
HTT ATP protect = Huntington cell model cytoprotection by ATP luminescence; PC12 HTT-Q103 induced, cytoprotection, ATP luminescence, 40 h; Potency, µM (top dose mostly 56.4 µM), actives largely listed as activators; 0.14% of 230,000 active; AID 1471; active = well fitted curve in the direction sought with a large enough effect; inconclusive = small, poorly fitted or top-dose-only effect, or another doubt; inactive = no such curve, though single readings can be large; an effect the other way counts as inactive or inconclusive; also: nearly all actives have a fitted effect of over 45% in size
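Quantitative HTS on tebufenozide-induced (100 nM) PC12 cells expressing HTTQ103 exon 1–GFP; compounds tested as a concentration series; survival measured via cellular ATP.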
HPGD block = inhibitors of human 15-hydroxyprostaglandin dehydrogenase (HPGD). P15428. purified HPGD, NADH fluorescence kinetic, PGE2 substrate. Potency, µM, hits mostly inhibitors. 4.3% of 150,000 active. AID 894
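20 nM HPGD preincubated 15 min at room temperature with compound in 50 mM Tris-HCl pH 8, 0.01% Tween 20. Started with 1 mM NAD+ and 30 uM prostaglandin E2; NADH fluorescence (360/450 nm) read 5 times over 30-s intervals, last minus first.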
HTT aggregate = mutant huntingtin aggregation inhibition; PC12 HttQ103-GFP aggregates, Acumen cytometry, 40 h; AID 1688; 1.1% of 220,000 active; Potency, µM (top dose mostly 46.1 µM), usual class: inhibitors; active = well fitted curve in the direction sought with a large enough effect; inconclusive = small, poorly fitted or top-dose-only effect, or another doubt; inactive = no such curve, though single readings can be large; an effect the other way counts as inactive or inconclusive; also: nearly all actives have a fitted effect of over 60% in size
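PC12 cells stably carrying ecdysone-inducible HTT exon 1 Q103–GFP were induced with tebufenozide (100 nM final) and treated with library compounds in titration. GFP aggregates in lysates were counted by laser scanning cytometry.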
ALDH1A1 block = inhibitors of human aldehyde dehydrogenase 1A1. AID 1030. P00352. Potency, µM (doses to about 75.3 µM), most hits filed as inhibitors. 7.3% of 220,000 active. Purified ALDH1A1, NADH fluorescence, propionaldehyde substrate
Numbers stand for hits; 0 = inactive; ? = inconclusive; - = no result shown; [ ] = dose if it differs, or a comment. Compounds with a hit are over-represented: about 9.8% of the library has one in this group of screens. Unless noted, calls follow the shape of the dose curve; as a rule, active = well fitted inhibition curve with a large enough effect (not every such curve was filed as active); inconclusive = small, poorly fitted or top-dose-only effect, or another doubt; inactive = no such curve, though single readings can be large or run the other way.

SMILES	KDM4E inh	CBFb-RUNX1 inh	HTT ATP protect	HPGD block	HTT aggregate	ALDH1A1 block
COC(=O)c1c(-c2ccc(C(C)(C)C)cc2)csc1NC(=O)C1C2CCC(O2)C1C(=O)O (stereo unspecified)	16µM	0	-	3.2µM	0	5µM
Cc1ccc(CCNC(=O)C23CN(Cc4ccccc4)CC2C(c2cccc([N+](=O)[O-])c2)=NO3)cc1 (stereo unspecified)	0	0	0[10 µM]	0	0	?
CC(C)(C)c1ccc(C(O)CCCN2CCC(C(O)(c3ccccc3)c3ccccc3)CC2)cc1 (stereo unspecified)	0	0	0	0	22.4µM	0
O=[N+]([O-])c1cc2c(c(CSc3nnc(Nc4ccccc4)s3)c1)OCOC2	0	0	0	0	0	0
O=C(CN1CCN(c2ccc(F)cc2)CC1)Nc1ccccc1[N+](=O)[O-]	0	0	0	-	0	0
Cc1cccc(C(=O)n2c(=S)nc3ccccn32)c1	0	0	0[10 µM]	22.4µM	0	10µM
Cc1ccc(CNC(=O)c2ccc(N3CCc4ccccc43)c([N+](=O)[O-])c2)cc1	0	-	0[10 µM]	0	0	?
Cn1ncc(Cl)c1C(=O)Nc1cccc(Cl)c1	0	0	0[10 µM]	12.6µM	0	7.94µM
COc1ccc(NS(=O)(=O)c2ccc(Oc3ncccn3)cc2)cc1	0	0	0	0	11µM	0
O=C(COc1ccc(Cl)cc1Cl)Nc1ccc2nc3n(c(=O)c2c1)CCCC3	0	0	0	10µM	0	?
CCCCCc1cc(=O)oc2c(C(CCN3CCCCC3)c3ccc(OC)cc3)c(OC)cc(OC)c12 (stereo unspecified)	?	0	0[10 µM]	-	0[9.22 µM]	-
CN(C)c1ccc(-c2cc(NCc3ccccc3)ncn2)cc1	?	-	0	?	-	?
Cc1[nH]c2ccccc2c1C(=O)CCl	0	0	0[10 µM]	-	0[9.22 µM]	0.25µM
Cc1nc(SC2CC(=O)N(c3ccccc3)C2=O)nc2c1CCCC2 (stereo unspecified)	0	0	0	0	0	0
COc1ccc(C(=O)CSc2nc(N)nc(SC)c2C#N)cc1	0	0	0	0	0	?
O=C1CC(N2CCN(c3ccc(O)cc3)CC2)C(=O)N1Cc1cccs1 (stereo unspecified)	?	0	0[10 µM]	0	0	25µM
CCCCCn1c(SCCc2ccccc2)nc2c1c(=O)[nH]c(=O)n2C	0	0	0[10 µM]	0	0	?
COc1ccc(C2C(C#N)=C(SCC(=O)Nc3ccc(C)cc3)NC3=C2C(=O)CC(C)(C)C3)cc1 (stereo unspecified)	?	0	0	?	11µM	?
CC1=C(C)C(OCCBr)N(c2cc(O)c(Cl)cc2F)C1=O (stereo unspecified)	0	0	0[10 µM]	-	0[9.22 µM]	-
O=[N+]([O-])c1ccccc1N/N=C/c1cccc(O)c1O	0	0	0[10 µM]	-	0[9.22 µM]	-
COc1ccccc1-c1n[nH]c(=S)n1-c1ccccc1	?	0	0	32µM	0	?
COc1ccc(-c2ccc(-c3nc4c(c(=O)[nH]c(=O)n4Cc4ccccc4)n3C)o2)c([N+](=O)[O-])c1	0	0	0[10 µM]	28µM	0	0
Cc1csc2ncnc(N3CCN(C(=O)Nc4ccc(OC(F)(F)F)cc4)CC3)c12	0	0	0[10 µM]	-	0[9.22 µM]	-
O=C(NNC1CC(=O)N(c2cccc(Cl)c2)C1=O)c1cccs1 (stereo unspecified)	0	0	0[10 µM]	0	0	?
Cc1ccc(Cn2c(O)c(N=NC(=S)Nc3ccccc3F)c3ccccc32)cc1	0	0	0	-	0	11.2µM
SMILES	KDM4E inh	CBFb-RUNX1 inh	HTT ATP protect	HPGD block	HTT aggregate	ALDH1A1 block
COc1ccc(C(=O)C(CCC(CNC(C)(C)C)C(=O)c2ccc(OC)cc2)CNC(C)(C)C)cc1 (stereo unspecified)	0	0	-	0	17.8µM	8.91µM
N#CCC(=O)N1CCCCCC1	0	0	0	0	0	0
Cc1ccc(OCc2ccc(C(=O)Nc3ccc(C(N)=O)cc3)o2)c([N+](=O)[O-])c1	0	?	0[10 µM]	-	0[9.22 µM]	0
Cc1cc(C)cc(Oc2ccc(NC(=O)C3CC=CCC3C(=O)O)cc2)c1 (stereo unspecified)	0	0	-	-	0	2.82µM
CCc1nc2ccccc2c(=O)n1NC(=O)c1c(O)c2ccccc2n(CC)c1=O	?	0	0[10 µM]	-	0[9.22 µM]	0
Cc1nc(SCC(=O)Nc2c(C)n(C)n(-c3ccccc3)c2=O)n[nH]1	0	0	0[10 µM]	0	0	14µM
CCOC(=O)c1c(-c2ccc(C)o2)csc1NC(=O)CN1CCCCC1	0	0	0[10 µM]	-	0	?
CN(C1CCCCC1)S(=O)(=O)c1ccc2[nH]c(=O)oc2c1	0	0	0[10 µM]	-	0[9.22 µM]	-
Cc1cc2oc(=O)cc(CN3CCCc4ccccc43)c2cc1C	?	0	0	0	0	25.1µM
O=C(N/N=C/c1ccccc1OC(=O)c1ccc2c(c1)OCO2)c1ccccc1	0	0	0[10 µM]	0	5µM	?
O=C(C1CCN(C2CC(=O)N(Cc3ccccc3)C2=O)CC1)N1CCCCCC1 (stereo unspecified)	0	0	0	?	0	11µM
